Hit rate of the full screen: of about 85,000 compounds, about 440 (0.52%) showed an effect of 50% or more. Many of the other results were omitted from the sample, so strong results are more common in it than they were.
Test: In vitro enzyme assay to detect hydrolysis of chlorophenol red-beta-D-[…] directly proportional to the number of Toxoplasma stably expressing beta-galactosidase
Type: functional, organism-based, Toxoplasma gondii
Parameters: scale not given: in the data most compounds retested in dose-response had high values

Structure (SMILES) | Percent Effect (50 µM) [%] | Percent Effect (10 µM) [%]
Cc1ccc(S(=O)(=O)NCC2(O)CCOc3ccccc32)s1 (centres undefined) | – | 3.665
CC(C)c1nccc(C2(c3ccccc3Cl)CCNCC2)n1 | – | 24.49
CC(O)c1c(F)cccc1-n1cncn1 (centres undefined) | -28.05 | –
CC(C)NC(=O)C1CN(C(=O)CCc2ccccc2)CC12CCOCC2 (centres undefined) | – | 56.76
CC(C)(C)NC(=O)CNC(C)(C)c1nccs1 | -6.241 | –
CC(Nc1ncnc2c1cnn2C)c1ccncc1 (centres undefined) | 10.45 | –
Cc1nn(C)c2c(=O)n(Cc3ccc(C#N)cc3)nnc12 | – | 39.12
CC(C)COCC1CCNCC1 | 3.232 | –
Cc1cc(NCCO)nc2ccccc12 | -2.255 | –
Cc1nc(-c2ccc(NCCc3ccc(O)cc3)nc2)[nH]c(=O)c1C | – | 31.24
CCOC(=O)NCc1nn(CCN2CCCC2)c(=O)c2ccccc12 | – | 7.365
CCNC(=O)NCc1ncoc1C | -6.658 | –
CC(CNC(=O)c1cncc(Br)c1)N1CCCC1 (centres undefined) | 12.86 | –
CC(C)c1nnsc1CNC(=O)CCc1csc(N)n1 | -4.031 | –
COc1ccc(OCCc2nnc(NC(C)=O)s2)cc1 | – | -4.781
Fc1ccc(CN2CCn3cc(Cn4cccn4)nc3C2)cc1.O=C(O)C(F)(F)F | – | 6.807
COC(C)(C)C(=O)CSc1cc(C#N)ccn1 | 9.152 | –
CCN1CCc2nc(NC(=O)c3ccncc3)sc2C1 | 61.16 | –
CC1CCCCN1CCNC(=O)c1ccccn1 (centres undefined) | 1.645 | –
O[C@@H]1CCC[C@H]1n1cccn1 | 27.87 | –
O=C1COc2ccc(NC(=O)c3ccccc3)cc2N1 | 3.882 | –
CCn1c(NCc2ccco2)nc2c(C)nn(C)c2c1=O | – | 8.368
Cn1nccc1C(=O)NC1CCc2ccccc2OC1 (centres undefined) | 1.645 | –

Structure (SMILES) | Percent Effect (50 µM) [%] | Percent Effect (10 µM) [%]
CCCOc1ccc(Cl)cc1CNc1ncnc2oc(C)nc12 | – | 57.15
CCOc1ccc(NC(=O)NC2CCS(=O)(=O)C2)cc1 (centres undefined) | 3.188 | –
CN(C)CC(C)(C)CN1CCC(c2ccnc(-c3cccc(O)c3)c2)C1 (centres undefined) | – | 7.739
CC(C)COCCN1CCN(Cc2ccon2)CC1 | 0.7264 | –
CCC(NC(=O)c1cc(N)[nH]n1)c1nc(C)c[nH]1 (centres undefined) | 4.795 | –
CCc1nc2ccccc2c(=O)n1CC1(O)CCN(C(=O)C2CC2)CC1.Cl | – | 0.3648
Cc1cc(CNc2ncnc3c2cnn3C)on1 | -29.33 | –
CC(NS(C)(=O)=O)C(=O)NCCCc1ccncc1 (centres undefined) | 0.4518 | –
CNCc1ccc(OCc2ccc3c(c2)OCCO3)cc1.Cl | – | 14.53
CC(CO)CNC(=O)c1cnc(OC(C)C)c(Cl)c1 (centres undefined) | 9.037 | –
CC(C)Nc1cc(-c2c[nH]nc2C2CCN(C(=O)C3CC3)C2)ccn1 (centres undefined) | – | 77.26
O=c1cc(-c2cc(O)cc(CCC3CCCCN3)c2)cc[nH]1 (centres undefined) | – | 0.1729
O=C(c1ccc(F)cc1)C(O)O | 0.6979 | –
COc1c(N)c(C)nn1C | 95.49 | –
CCS(=O)(=O)Nc1ccc(C(=O)NC2CC2)cc1 | -14.67 | –
Cc1cn(-c2ccc(C#N)cc2)nc1N | -9.418 | –
CNc1ncc2c(n1)CN(CCc1ccc(Cl)cc1)C2=O | – | -35.33
CC[C@H](C)[C@H](N)C(=O)NCCc1noc(CO)n1 | 11.28 | –
COCCN(C)Cc1ccnc(N)c1 | -7.11 | –
OCCN1CCN(c2ccc3nnnn3n2)CC1 | 0.916 | –
CCN(CCCOC)CC(=O)Nc1cccc(OC)c1 | -2.356 | –
CC(Nc1cccc2c1OCCO2)C(=O)Nc1ccc(S(N)(=O)=O)cc1 (centres undefined) | – | 5.712
CN(C)Cc1cccc(C(=O)N[C@@H]2CCOC[C@H]2O)c1 | -6.19 | –

Structure (SMILES) | Percent Effect (50 µM) [%] | Percent Effect (10 µM) [%]
NCc1nc(-c2ccccn2)cs1 | -2.115 | –
CC(C)(C)NCC(=O)Nc1ccc(Cl)cn1 | -9.06 | –
CCC(CC)C(=O)N1C[C@@H](CO)[C@H](N(C)C)C1 | 16.3 | –
Cc1ccc(Cl)cc1NC(=O)CN1CCNC(=O)C1 | 47.59 | –
COc1ccccc1NCC(=O)NCC(C)(O)C(C)C (centres undefined) | 0.7495 | –
CSCC(CCO)NC(=O)Nc1cccc(F)c1 (centres undefined) | -3.551 | –
O=C(CN1CCN(C(=O)c2sccc2C2CC2)CC1)NC1CC1 | – | 2.485
Cc1ccoc1C(=O)NC1CCN(Cc2cccc3ccccc23)CC1 | – | 53.31
CC(N)C(=O)N(C)C1CCOCC1 (centres undefined) | -25.47 | –
Cc1ccccc1C1(O)CCN(Cc2ncc[nH]2)C1 (centres undefined) | -4.711 | –
CN(Cc1cccc(C#N)c1)Cc1ccnc(N)c1 | 100.1 | –
OCCNc1nc2ccccc2s1 | 92.76 | –
O=c1cc(CN2CCOCC2)nc2sccn12 | 2.592 | –
COc1ccc(C2CCCN2c2nnc(C)s2)c(OC)c1 (centres undefined) | – | 0.194
Cc1cc(F)cc(NC(=O)NC[C@@H]2CCCN2)c1 | 21.68 | –
CC(=O)c1c(C)nn(CC(=O)Nc2ccc(Br)cc2)c1C | – | 96.91
CN1N=C(C(=O)NC2CCCc3occc32)CCC1=O (centres undefined) | 1.103 | –
Cc1nn(C)c2c(N3CCCC3)nc(C3CC3)nc12 | – | 10.42
Cc1ccc(Br)c(NCC(=O)N2CCOCC2)c1 | 6.776 | –
O=C(NCc1cn2ccccc2n1)c1ccc(=O)oc1 | -17.09 | –
NCC(O)c1ccc(-c2ccccc2)cc1 (centres undefined) | 100.3 | –
Oc1ccccc1CN1CCCCCC1c1cccs1 (centres undefined) | – | 10.91
COc1c(C(=O)NCc2cccnc2)nnn1Cc1ccccc1 | – | 61.62

Structure (SMILES) | Percent Effect (50 µM) [%] | Percent Effect (10 µM) [%]
CCc1ncc(C(=O)N2CCOCC2CC(=O)c2ccccc2)s1 (centres undefined) | – | 3.663
CS(=O)(=O)c1cc(Cl)cc(CN)c1 | -21.93 | –
Cc1nc2cc(C3CCN(Cc4cccc(F)c4F)C3)nn2c(O)c1C.O=C(O)CC(O)(CC(=O)O)C(=O)O (centres undefined) | – | 49.65
Cn1ncc(C(=O)N2CCN(CCS(C)(=O)=O)CC2)c1Cl | – | 67.81
C1Cc2nc(CCNc3nc(C4CC4)nc4c3CCNCC4)sc2C1 | – | 77.67
COCC1CCN(C(=O)CCC2CCNCC2)CC1 | -0.227 | –
Cc1ccc(CNC(=O)c2cc(C)n(C)n2)o1 | – | 75.49
N#Cc1ccc(C2NC(=O)c3cccnc3N2)cc1 (centres undefined) | 98.73 | –
NC(=O)C[C@H](N)c1ccccc1 | 8.251 | –
O=S(=O)(NCC1(O)CCOc2ccccc21)c1ccc(Cl)s1 (centres undefined) | – | 4.661
CCN(CC)S(=O)(=O)N1CCNCC1 | -3.294 | –
CCNC(=O)C(C)N (centres undefined) | -4.292 | –
CCN(CCN(C)C)C(=O)c1cn(CCN)nn1 | 2.797 | –
COc1ccc(CC#N)cc1S(C)(=O)=O | 54.15 | –
COc1ccc(CN)c(F)c1 | 0.131 | –
Cc1ccc(CNCCN2CCOCC2)s1 | -0.4782 | –
CC(C)(C)OC(=O)NCC1CC(C(N)=O)=NO1 (centres undefined) | 54.53 | –
CCC1=NC(SCC(=O)c2ccccc2)c2cc(CC)sc2N1 (centres undefined) | – | 88.55
COCCOCC(=O)Nc1ccnn1-c1ccc(Cl)cc1 | – | 0.922
Cn1ncc(C(=O)N2CCN(S(C)(=O)=O)CC2)c1Cl | – | 77.51
O=C(NCCn1cnc(C2CCCC2)cc1=O)NCc1cccs1 | – | 56.76
COc1cc2cc(C(=O)N[C@@H](C)C(=O)O)n(C)c2c(OC)c1OC | – | -3.586
CNC(=O)NC(=O)CCN1CCCC(C)C1 (centres undefined) | 60.28 | –

Structure (SMILES) | Percent Effect (50 µM) [%] | Percent Effect (10 µM) [%]
CC(C)OCC(O)CN1CCN(C(C)C)CC1 (centres undefined) | -5.583 | –
Cn1ccnc1SCC(=O)Nc1cccnc1 | -23.51 | –
CC(Nc1cccc2c1OCCO2)C(=O)Nc1ccc(Cl)cc1 (centres undefined) | – | 6.519
CC(=O)Nc1nc(-c2ccccc2)c[nH]1 | – | -10.01
CCN(CC)c1nc2nc[nH]c(=O)c2s1 | -4.057 | –
Cc1ccc(C(=O)NC2CCN(C(C)C)CC2)o1 | -16.97 | –
NCC(C(=O)N1CCC2(CCC2)C1)c1ccccc1 (centres undefined) | 20.55 | –
CCCN(C)C(CO)c1ccc(OC)cc1 (centres undefined) | -2.385 | –
CNCC(=O)Nc1cc(Cl)ccc1OC | -3.261 | –
C=C(C)C(C)(C)C(=O)N[C@@H]1COCC[C@H]1O | 16.24 | –
Cc1csc(S(=O)(=O)NCCCOCC2CCCO2)n1 (centres undefined) | -3.897 | –
Cn1nnc2c(N3CCCCC3)ncnc21 | -0.3233 | –
O=C(NCCc1ccccc1F)C1CCNCC1 | -5.827 | –
CN(Cc1noc(C2CC2)n1)C1CCN(Cc2ccc(F)c(F)c2)C1 (centres undefined) | – | 1.098
COC(=O)Nc1nc2c(s1)CN(C(=O)NCc1cccs1)CC2 | – | 1.645
CC(NC(=O)NCCN1CCCCCC1=O)c1nncn1C (centres undefined) | – | 3.231
CCn1c(SCC(N)=O)nnc1C(C)NC(=O)c1ccc(Cl)cc1 (centres undefined) | – | 74.14
CCCc1nc(N2CCCCCC2)c2c(n1)c(C)nn2CC | – | 14.57
CCC(C)Oc1ccc(CNCCNS(C)(=O)=O)cc1Cl (centres undefined) | – | 19.69
COCCN1CCC(c2ccn[nH]2)CC1 | -6.586 | –
Cc1cc(C)n(-c2cncc(NCCNC(=O)C3CCCC3)n2)n1 | – | -17.81
Cc1nc(NCc2cccnc2)c2c(n1)c(C)nn2C | – | -7.547

Reference: ChEMBL document CHEMBL3988442, “University of Dundee, Small-Polar-MMV Screening Library” (2021)
